This test can be described thus: differential killing of epithelial or mesenchymal cells, primary screen, imaging, PC-3E GFP, TEM4-18 mCherry, co-culture (AID 1345086).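 On all read-outs here: cells exposed to compound for 72 h before imaging.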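 On red/green cell ratio (normalised): normalised mesenchymal count divided by normalised epithelial count so high means epithelial killing.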 The conditions noted are these: imaging cell counts, at 1 µM; for red/green cell ratio (normalised): actives lie on both sides, counts scaled to control wells, 1 = unselective.
Setting [1] is: measured here: epithelial PC-3E GFP cell survival.
Setting [2] is: measured here: mesenchymal TEM4-18 mCherry cell survival.

Activity calls are given as the source filed them.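 How the source made its calls: active means compounds killing one labelled cell type while sparing the other, by normalised counts and ratio limits, not self-fluorescent; inactive means the rest.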

In PubChem BioAssay one finds red/green cell ratio (normalised) and normalised cell number data, which are given here for 28 compounds.

In the case of `COc1c(O)cc2c(c1O)C(=O)O[C@@H](C)[C@@H]2O`, the red/green cell ratio (normalised) was 1 (inactive). The compound also had a normalised cell number under setting [1] of 1.01. Moreover, the normalised cell number under setting [2] came to 1.02.
The matching figures for `C=C1CC[C@@]2(C)[C@H](C)CC[C@H](O)[C@@]2(CCC=C(C)C)[C@@H]1Cc1c[nH]c2ccccc12`: 0.97 (inactive), 0.88 and 0.85.
With `CC(=O)NCCc1ccc(O)c(-c2c(O)c(O)c3c(c2O)C(=O)c2c(cc(O)c(C(=O)O)c2C(=O)O)C3=O)c1`, the red/green cell ratio (normalised) is 1.13 (inactive). Besides, the normalised cell number under setting [1] came out at 0.95. Moreover, the normalised cell number under setting [2] came out at 1.07.
The matching figures for `Nc1ccc2ccccc2c1S(=O)(=O)O`: 0.94 (inactive), 1.03 and 0.97.
As for `OC[C@H]1O[C@H](OC[C@H]2O[C@@H](O)[C@H](O)[C@@H](O)[C@@H]2O)[C@H](O)[C@@H](O)[C@H]1O`, the red/green cell ratio (normalised) is 0.93 (inactive). Under setting [1], the normalised cell number came to 0.99. For the same compound, the normalised cell number under setting [2] was found to be 0.91.
Regarding `OCC(O)C(O)C(O)C(O)C(O)CO` (centres undefined), the red/green cell ratio (normalised) was 0.95 (inactive). The normalised cell number under setting [1] was found to be 0.96. For the same compound, the normalised cell number under setting [2] stood at 0.91.
The matching figures for `C[C@H]1C[C@H](O)[C@H]2[C@@H](C=C[C@@](C)(O)[C@]2(C)C(=O)CCO)C1`: 0.95 (inactive), 0.32 and 0.3.
On to `CCOC(=O)O[C@]1(C(=O)COC(=O)CC)CCC2C3CCC4=CC(=O)C=C[C@]4(C)C3[C@@H](O)C[C@@]21C` (some centres undefined), for which the red/green cell ratio (normalised) was 0.87 (inactive). Also, under setting [1], the normalised cell number stood at 1.29. Under setting [2], this compound registered a normalised cell number of 1.13.
The matching figures for `O=C1C=CC2(Oc3cccc4cccc(c34)O2)[C@H]2[C@H]1[C@@H](O)C=C[C@H]2O`: 0.98 (inactive), 1.06 and 1.04.
The matching figures for `Cc1ccc(S(=O)(=O)O[C@@H]2CCOC2=O)cc1`: 0.71 (inactive), 1.41 and 1.01.
The matching figures for `O=C(O)CCC(=O)OC1C(CO)O[C@H](Sc2ccccc2)[C@H]2NC(=O)O[C@@H]12` (some centres undefined): 1.26 (inactive), 0.84 and 1.06.
Consider `CC(=O)OC[C@@]1(O)C[C@@]23CCC4c5ccoc5CC[C@]4(C)C2CC[C@@H]1C3` (some centres undefined), for which the red/green cell ratio (normalised) was 0.98 (inactive). The compound also had a normalised cell number under setting [1] of 0.89. For the same compound, under setting [2], the normalised cell number was 0.88.
The matching figures for `COc1cc(N)cc(OC)c1`: 0.94 (inactive), 0.97 and 0.91.
The matching figures for `C=C1OC(=O)[C@]2([C@H](C)C=C[C@H](O)[C@@H]2O)[C@@H]1O`: 0.98 (inactive), 1 and 0.99.
The matching figures for `Cc1cn(CC(=O)O)c(=O)[nH]c1=O`: 0.86 (inactive), 1.15 and 0.99.
In the case of `CC(CCC(=O)O)[C@H]1CCC2C3CC[C@@H]4CCCC[C@]4(C)C3CC[C@@]21C` (some centres undefined), the red/green cell ratio (normalised) was 0.93 (inactive). Under setting [1], the normalised cell number stood at 1.12. The compound further displayed a normalised cell number under setting [2] of 1.04.
With `COc1cc2c(cc1OC)C1C(=O)c3c(O)cc4c(c3OC1CO2)C=CC(C)(C)O4` (centres undefined), the red/green cell ratio (normalised) was 0.7 (inactive). Moreover, the normalised cell number under setting [1] came to 0.94. Under setting [2], the normalised cell number is 0.66.
In the case of `O=C(O)C(c1ccccc1)c1ccccc1`, the red/green cell ratio (normalised) was 1.12 (inactive). In addition, the normalised cell number under setting [1] came out at 1.01. The compound also returned a normalised cell number under setting [2] of 1.13.
Consider `CCC[C@@H]1Cc2cc3c(-c4c(O)cc(O)c5c(O)c6c(cc45)C[C@@H](CCC)OC6=O)c(O)cc(O)c3c(O)c2C(=O)O1`, for which the red/green cell ratio (normalised) is 0.85 (inactive). The compound further displayed a normalised cell number under setting [1] of 1.2. Under setting [2], the normalised cell number amounted to 1.02.
The matching figures for `COC1=N[C@@](OC)(C(C)C)C(=O)N[C@@]1(O)[C@H](O)c1ccccc1`: 0.8 (inactive), 1.21 and 0.96.
With `NCc1ccccc1CC(=O)NC1C(=O)N2C(C(=O)O)=C(CSc3nnnn3CC(=O)O)CSC12` (centres undefined), the red/green cell ratio (normalised) was 0.82 (inactive). Also, the normalised cell number under setting [1] turned out to be 1.19. This compound also came in with a normalised cell number under setting [2] of 0.98.
For the compound `O=C1C[C@@H](O)[C@]23Oc4ccc(O)c5c4[C@](Oc4cccc1c42)(O3)C1O[C@@H]1[C@H]5O` (some centres undefined), the red/green cell ratio (normalised) was 0.97 (inactive). Besides, the normalised cell number under setting [1] is 1.1. The normalised cell number under setting [2] was 1.07.
For `C=C(C)n1cc(C(=O)OC)c(=O)c2cc(F)c(F)c(OC)c21`, the red/green cell ratio (normalised) was 1.15 (inactive). This compound gave a normalised cell number under setting [1] of 0.99. The normalised cell number under setting [2] was found to be 1.14.
For `CNC1C(O[C@@H]2OC(CO)C(N)[C@H](O)C2O)OC2CC(N)[C@@H](OC3C(N)C[C@@H](N)C(O)[C@H]3O)OC2C1O` (some centres undefined), the red/green cell ratio (normalised) was 1.2 (inactive). The same compound had a normalised cell number under setting [1] of 0.92. Moreover, the normalised cell number under setting [2] amounted to 1.1.
The matching figures for `CC(C)(O)CC[C@@H](O)[C@](C)(O)C1CC[C@@]2(O)C3=CC(=O)C4C[C@@H](O)[C@@H](O)C[C@]4(C)C3CC[C@]12C` (some centres undefined): 0.93 (inactive), 0.94 and 0.88.
The matching figures for `CC(=O)OCC[C@H](C)CCC=C(C)C`: 1.13 (inactive), 1 and 1.13.
The matching figures for `CC(CC(=O)N1C(=O)OC[C@H]1c1ccccc1)N1C(=S)OC[C@@H]1c1ccccc1` (some centres undefined): 0.97 (inactive), 1.02 and 0.99.
On to `C[C@H](O)[C@@H]1N[C@H]2N(C1=O)c1ccccc1C21CC2C(=O)NC1c1nc3ccccc3c(=O)n12` (some centres undefined), for which the red/green cell ratio (normalised) was 1.08 (inactive). Further, under setting [1], the normalised cell number was 0.88. Under setting [2], this compound returned a normalised cell number of 0.95.
